From PubChem BioAssay (NCI) come the findings set out here.

Compounds without any hit were thinned out: in the full panel of roughly 79,000, 15% have a hit. Values without a mark were called inactive. The source made the active and inactive calls. No stated cut-off is given here; in the data, active means growth inhibition above about 70%; inactive means the rest.

A short description of assay [1]: NCI Yeast Anticancer Drug Screen. Data for the rad50 strain (AID 155).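 Further: 0% = growth of vehicle-only cultures of the same strain.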 Particulars: S. cerevisiae rad50 strain growth inhibition, stronger effect = higher value. In short, it runs like this: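 Inhibition values express reduced yeast growth in compound-treated cultures relative to vehicle-treated controls.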
Assay [2] can be described thus: NCI Yeast Anticancer Drug Screen. Data for the mec2-1 strain (AID 157). The conditions noted are these: S. cerevisiae mec2-1 strain, stronger effect = higher value. In short, it runs like this:
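Yeast mec2-1 mutant treated with compound. Readout: growth inhibition vs vehicle controls.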

Assay [3] in a line: NCI Yeast Anticancer Drug Screen. Data for the sgs1 mgt1 strain (AID 161).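 Further: 0% = growth of cultures given vehicle only.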 Particulars: S. cerevisiae sgs1 mgt1 strain, stronger effect = higher value. In short, it runs like this: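 Mutant yeast exposed to compound; growth scored against vehicle-only wells.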
Assay [4] is described as follows: NCI Yeast Anticancer Drug Screen. Data for the cln2 rad14 strain (AID 165).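 Further: 0% = growth equal to vehicle treated cultures.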 Particulars: S. cerevisiae cln2 rad14 strain, stronger effect = higher value. The method, boiled down:
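cln2 rad14 yeast strain; compound exposure; growth inhibition read vs vehicle controls.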

The nature of assay [5]: NCI Yeast Anticancer Drug Screen. Data for the bub3 strain (AID 167). Particulars: S. cerevisiae bub3 mutant strain, stronger effect = higher value. In short, it runs like this: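 Steps: expose the mutant yeast strain to compound; grow alongside vehicle-treated cultures; measure growth; express inhibition against the vehicle cultures.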
A short description of assay [6]: NCI Yeast Anticancer Drug Screen. Data for the mlh1 rad18 strain (AID 175). Particulars: S. cerevisiae mlh1 rad18 strain growth inhibition, stronger effect = higher value. The method, boiled down:
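Yeast w/ defined DNA-repair lesions; compound exposure; growth vs vehicle controls → % inhibition.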

Setting [7] is: at 5.0 µM (retest, dose inferred, filed as 0.5).
Setting [8] is: at 50.0 µM (retest, dose inferred, filed as 5.0).

With `CCCC(C)c1ccccc1OP(=S)(S)Oc1ccccc1C(C)CCC` (stereo unspecified), the growth inhibition was -3% in assay [1] (setting [7]); -3% in assay [1] (setting [8]); 97.3% (active) in assay [1] (at 50.0 µM); -2% in assay [2] (setting [7]); -1% in assay [2] (setting [8]); 97.8% (active) in assay [2] (at 50.0 µM). For the same molecule, the growth inhibition in assay [3] (setting [7]) is 2%; in assay [3] (setting [8]), -2%; in assay [3] (at 50.0 µM) it was 97.5% (active); in assay [4] (setting [7]), 3%; in assay [4] (setting [8]), 0%; in assay [4] (at 50.0 µM) it was 96.5% (active). Moreover, the growth inhibition in assay [5] (setting [7]) was -5%; in assay [5] (setting [8]) it was 0%; in assay [5] (at 50.0 µM) it was 95.8% (active); in assay [6] (setting [7]) it was 0%; in assay [6] (setting [8]), -3%; in assay [6] (at 50.0 µM), 97.2% (active).

`O=C([CH-]C(=O)c1ccccc1)c1ccccc1.O=C([CH-]C(=O)c1ccccc1)c1ccccc1.[Nd+3].[OH-].[OH3+]`: the growth inhibition in assay [1] (setting [7]) was 34%; in assay [1] (setting [8]), 34%; in assay [1] (at 50.0 µM), 92.2% (active); in assay [2] (setting [7]), 11%; in assay [2] (setting [8]), 11%; in assay [2] (at 50.0 µM) it was 93.7% (active). The growth inhibition was 38% in assay [3] (setting [7]); 38% in assay [3] (setting [8]); 94.2% (active) in assay [3] (at 50.0 µM); 36% in assay [5] (setting [7]); 36% in assay [5] (setting [8]); 92.2% (active) in assay [5] (at 50.0 µM). Also, the growth inhibition was 30% in assay [6] (setting [7]), 30% in assay [6] (setting [8]) and 89.8% (active) in assay [6] (at 50.0 µM).

`O=C([CH-]C(=O)c1ccccc1)c1ccccc1.O=C([CH-]C(=O)c1ccccc1)c1ccccc1.[La+3].[OH-].[OH3+]`: the growth inhibition in assay [1] (setting [7]) is 24%; in assay [1] (setting [8]) it was 24%; in assay [1] (at 50.0 µM), 92% (active); in assay [2] (setting [7]), 23%; in assay [2] (setting [8]) it was 23%; in assay [2] (at 50.0 µM), 93.5% (active). Besides, the growth inhibition in assay [3] (setting [7]) was 27%; in assay [3] (setting [8]), 27%; in assay [3] (at 50.0 µM), 93.7% (active); in assay [5] (setting [7]), 37%; in assay [5] (setting [8]), 37%; in assay [5] (at 50.0 µM), 91.2% (active). For the same molecule, the growth inhibition in assay [6] (setting [7]) was 25%; in assay [6] (setting [8]), 25%; in assay [6] (at 50.0 µM), 88.2% (active).

For the molecule `[Cl][Pt+2][Cl].[NH-]c1ccc([N+](=O)[O-])cc1[NH-]`, the growth inhibition in assay [1] (setting [7]) is 40%; in assay [1] (setting [8]), 73% (active); in assay [1] (at 50.0 µM), 63.8%; in assay [2] (setting [7]) it was 27%; in assay [2] (setting [8]), 62%; in assay [2] (at 50.0 µM), 75.7% (active). Also, the growth inhibition in assay [4] (setting [7]) was 99% (active); in assay [4] (setting [8]), 94% (active); in assay [4] (at 50.0 µM), 54.6%; in assay [5] (setting [7]) it was 100% (active); in assay [5] (setting [8]), 95% (active); in assay [5] (at 50.0 µM) it was 68.3%. For the same molecule, the values for the growth inhibition in assay [6] (setting [7]), in assay [6] (setting [8]) and in assay [6] (at 50.0 µM) were 58%, 79% (active) and 70.5% (active), respectively.

In the case of `CC1Oc2cc3c(-c4c(O)cc(O)c5c(O)c6c(cc45)OC(C)C(C)C6=O)c(O)cc(O)c3c(O)c2C(=O)C1C` (stereo unspecified), the growth inhibition in assay [1] (setting [7]) is 8%; in assay [1] (setting [8]), 85% (active); in assay [1] (at 50.0 µM), 83.1% (active); in assay [2] (setting [7]) it was -10%; in assay [2] (setting [8]), 83% (active); in assay [2] (at 50.0 µM), 84.2% (active). Besides, the growth inhibition was -2% in assay [3] (setting [7]); 86% (active) in assay [3] (setting [8]); 83% (active) in assay [3] (at 50.0 µM); 30% in assay [4] (setting [7]); 69% in assay [4] (setting [8]); 82.8% (active) in assay [4] (at 50.0 µM). Besides, the growth inhibition in assay [6] (setting [7]) was 10%; in assay [6] (setting [8]), 84% (active); in assay [6] (at 50.0 µM) it was 84.2% (active).

With `CC(=O)C(CN(C)Cc1ccccc1)C(c1ccccc1)c1c(O)c2ccccc2oc1=O` (stereo unspecified), the growth inhibition is 26% in assay [1] (setting [7]); 26% in assay [1] (setting [8]); 68.5% in assay [1] (at 50.0 µM); 1% in assay [2] (setting [7]); 1% in assay [2] (setting [8]); 56.2% in assay [2] (at 50.0 µM). The growth inhibition in assay [4] (setting [7]) was -9%; in assay [4] (setting [8]), -9%; in assay [4] (at 50.0 µM), 47.5%; in assay [5] (setting [7]) it was -1%; in assay [5] (setting [8]), -1%; in assay [5] (at 50.0 µM) it was 70.7% (active). Further, the growth inhibition in assay [6] (setting [7]) was 11%; in assay [6] (setting [8]), 11%; in assay [6] (at 50.0 µM) it was 76.5% (active).

In the case of `O=[N+]([O-])c1cc(Cl)ccc1S(=O)(=O)F`, the growth inhibition in assay [1] (setting [7]) was 98% (active); in assay [1] (setting [8]), 98% (active); in assay [1] (at 50.0 µM), 99.7% (active); in assay [2] (setting [7]) it was 98% (active); in assay [2] (setting [8]), 99% (active); in assay [2] (at 50.0 µM), 99.6% (active). The growth inhibition in assay [4] (setting [7]) was 98% (active); in assay [4] (setting [8]) it was 98% (active); in assay [4] (at 50.0 µM), 99.2% (active); in assay [5] (setting [7]), 98% (active); in assay [5] (setting [8]), 98% (active); in assay [5] (at 50.0 µM), 99.5% (active). In addition, the results for the growth inhibition in assay [6] (setting [7]), in assay [6] (setting [8]) and in assay [6] (at 50.0 µM) were 96% (active), 98% (active) and 99.5% (active), respectively.

In the case of `CC1=C(CC/C(C)=C/CCC2(C)CCC([C@H](C)C(=O)O)OO2)C(C)(C)CCC1` (stereo partly specified) (tested in a mixture with another compound), the growth inhibition in assay [1] (setting [7]) is 18%; in assay [1] (setting [8]), 97% (active); in assay [1] (at 50.0 µM), 90.2% (active); in assay [2] (setting [7]) it was 39%; in assay [2] (setting [8]) it was 97% (active); in assay [2] (at 50.0 µM), 93% (active). Moreover, the growth inhibition was 46% in assay [4] (setting [7]); 97% (active) in assay [4] (setting [8]); 90.5% (active) in assay [4] (at 50.0 µM); 9% in assay [5] (setting [7]); 97% (active) in assay [5] (setting [8]); 92.2% (active) in assay [5] (at 50.0 µM). The figures for the growth inhibition in assay [6] (setting [7]), in assay [6] (setting [8]) and in assay [6] (at 50.0 µM) were 51%, 96% (active) and 91.3% (active), respectively.

Regarding `COC1(O[C@H]2CC[C@H]3[C@@H]4CCC5=CC(=O)CC[C@]5(C)[C@H]4CC[C@]23C)CCCCC1`, the growth inhibition was 3% in assay [1] (setting [7]); -8% in assay [1] (setting [8]); 99.5% (active) in assay [1] (at 50.0 µM); 5% in assay [2] (setting [7]); 2% in assay [2] (setting [8]); 99.5% (active) in assay [2] (at 50.0 µM). The growth inhibition in assay [3] (setting [7]) was -30%; in assay [3] (setting [8]), -33%; in assay [3] (at 50.0 µM) it was 99.5% (active); in assay [4] (setting [7]) it was 1%; in assay [4] (setting [8]), -4%; in assay [4] (at 50.0 µM) it was 99.2% (active). The growth inhibition was 1% in assay [5] (setting [7]); -4% in assay [5] (setting [8]); 99.1% (active) in assay [5] (at 50.0 µM); -25% in assay [6] (setting [7]); -56% in assay [6] (setting [8]); 99.4% (active) in assay [6] (at 50.0 µM).

In the case of `O=C([CH-]C(=O)c1ccccc1)c1ccccc1.O=C([CH-]C(=O)c1ccccc1)c1ccccc1.[CH2-]CCC.[CH2-]CCC.[Sn+4]`, the growth inhibition in assay [1] (setting [7]) was 83% (active); in assay [1] (setting [8]), 98% (active); in assay [1] (at 50.0 µM), 90.3% (active); in assay [2] (setting [7]), 91% (active); in assay [2] (setting [8]), 99% (active); in assay [2] (at 50.0 µM), 93.2% (active). The growth inhibition is 86% (active) in assay [3] (setting [7]); 58% in assay [3] (setting [8]); 93% (active) in assay [3] (at 50.0 µM); 90% (active) in assay [5] (setting [7]); 93% (active) in assay [5] (setting [8]); 91.8% (active) in assay [5] (at 50.0 µM). The growth inhibition was 92% (active) in assay [6] (setting [7]), 99% (active) in assay [6] (setting [8]) and 90% (active) in assay [6] (at 50.0 µM).

Consider `N#Cc1cc([N+](=O)[O-])c(Cl)c([N+](=O)[O-])c1Cl`, for which the growth inhibition in assay [1] (setting [7]) is 50%; in assay [1] (setting [8]), 98% (active); in assay [1] (at 50.0 µM), 92.6% (active); in assay [2] (setting [7]), 61%; in assay [2] (setting [8]), 99% (active); in assay [2] (at 50.0 µM), 93.2% (active). Moreover, the growth inhibition in assay [3] (setting [7]) was 100% (active); in assay [3] (setting [8]) it was 98% (active); in assay [4] (setting [7]) it was 70% (active); in assay [4] (setting [8]), 97% (active); in assay [5] (setting [7]) it was 99% (active); in assay [5] (setting [8]), 96% (active). Besides, the growth inhibition was 41% in assay [6] (setting [7]), 99% (active) in assay [6] (setting [8]) and 92.1% (active) in assay [6] (at 50.0 µM).
